The source made the active and inactive calls. Cut-off read from the data, not from the text of the source: active = inhibition above about 36%; inactive = the rest.

The term inhibition denotes the relative decrease from the control value, in per cent.

This assay concerns transactivating tegument protein VP16 (Human herpesvirus 1). The assay is described as follows: VP16 transactivation reporter inhibitors, counter-screen for SRC2 inhibitor project, cell-based, luminescence, single concentration (AID 652007). The conditions noted are these: cell-based VP16 transactivation luciferase reporter, at 8.9 µM, stronger effect = higher value. (In general: Counterscreens check selectivity or assay interference.)
For the molecule `Cc1ccc(S(=O)(=O)/C(=C/Cl)NC(=O)c2ccccc2)cc1`, the inhibition was 38.9% (active).

As for `C=C1C(=O)[C@]23C[C@H]1CCC2[C@@]1(C)C(C[C@@H]3O)[C@](C)(C(=O)OC)CC[C@@H]1OC(C)=O` (stereo partly specified), the inhibition is 83.2% (active). The result for `CCCCCCCCCCCCCCCC[n+]1ccccc1` reads 13.5% (inactive); that for `COC(=O)/C=C/C(=O)Nc1cccc(C(F)(F)F)c1`, 25.8% (inactive).

For the molecule `Cc1ccccc1C(=O)N/N=C/c1ccc([N+](=O)[O-])s1`, the inhibition was 64.2% (active). The result for `CCOc1ccc(Nc2cc(C)nc(-n3nc(C)cc3C)n2)cc1` reads -8.07% (inactive).

As for `NS(=O)(=O)c1ccc(Sc2nc3ccccc3s2)c([N+](=O)[O-])c1`, the inhibition was 33% (inactive). For `CC(C)N(c1ccccc1)c1ccc(NC(=O)CCl)cc1` the value was 17.1% (inactive). For `CC(=O)Nc1ccc(Oc2sc(C(=O)c3ccccc3)c(N)c2C#N)cc1` the value was 14.6% (inactive); for `C/C(=N\NC(N)=S)C12CC3CC(CC(C3)C1)C2`, 9.52% (inactive). The result for `O=C(OCC12CC3CC(CC(C3)C1)C2)c1ccc(NCc2cc(O)ccc2O)cc1` reads 97% (active); that for `O=C(CCl)N(c1ccccc1)C1CCCCC1`, 55.6% (active). `COc1cc(/C=C/C(=O)c2ccc(C)cc2)ccc1OCC#N`: the inhibition was 28% (inactive). Turning to `O=C(NCc1cccnc1)/C(=C\c1ccc(-c2cccc(Cl)c2)o1)S(=O)(=O)c1ccccc1`, the inhibition was 44% (active). The result for `Cc1cc(C)c(S(=O)(=O)/N=C2\C=C(Nc3ccc(C(=O)O)cc3)C(=O)c3ccccc32)c(C)c1` reads 6.44% (inactive); that for `S=C(NCCCc1cnc[nH]1)NCCCN(Cc1ccc(Cl)cc1)c1ccc(Br)cn1`, -0.33% (inactive).

Values taken from PubChem BioAssay.
